Sampled rows, rich in hits. Any-hit rate of the full collection: about 2.3%.
CHO-K1 Ca antag: M1 antagonist counterscreen hit in parental CHO-K1 cells; ATP-induced calcium, Fluo-8 fluorescence; inhibition, % at 3 µM; 360,000 compounds, 0.6% hits; AID 602250;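 active = inhibition above a per-plate cutoff, the plate's mean sample inhibition plus 3 SD, cut at about 24% in these data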;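 note: 0% = DMSO plus EC80 ATP and 100% = DMSO alone without ATP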
CHRM1 antagonist: human M1 muscarinic receptor antagonists, primary screen, CHO-K1 cells, Fluo-8 calcium fluorescence, 1536-well; 360,000 compounds, 1.3% hits; CHO-K1 hM1, ACh EC80 antagonist; inhibition, % at 3 µM;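 active = percent inhibition above its own plate's cutoff, namely the mean of that plate's compound wells plus 3 SD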;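 note: peak over basal fluorescence ratio during 140 s after agonist addition; 0% = ACh EC80 plus DMSO and 100% = DMSO alone without agonist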
Target sequence (P11229 whole entry, looked up): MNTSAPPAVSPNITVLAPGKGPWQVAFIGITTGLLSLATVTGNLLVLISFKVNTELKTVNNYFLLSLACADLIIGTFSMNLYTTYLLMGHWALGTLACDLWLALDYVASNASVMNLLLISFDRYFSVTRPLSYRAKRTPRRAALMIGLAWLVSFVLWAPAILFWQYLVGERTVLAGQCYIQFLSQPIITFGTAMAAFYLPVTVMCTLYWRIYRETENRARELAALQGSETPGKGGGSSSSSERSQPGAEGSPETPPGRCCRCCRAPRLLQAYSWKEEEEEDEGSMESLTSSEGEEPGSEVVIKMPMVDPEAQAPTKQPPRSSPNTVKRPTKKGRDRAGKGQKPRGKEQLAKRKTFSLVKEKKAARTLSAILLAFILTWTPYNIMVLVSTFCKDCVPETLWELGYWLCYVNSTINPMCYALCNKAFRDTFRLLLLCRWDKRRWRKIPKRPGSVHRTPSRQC
M1 PAM: human M1 muscarinic receptor positive allosteric modulators, primary screen, CHO-K1 cells, Fluo-8 calcium fluorescence, 1536-well; Muscarinic acetylcholine receptor M1 (Homo sapiens), P11229; CHO-K1 hM1, ACh EC20; 0% = ACh EC20, 100% = maximal ACh; activation, % at 3 µM; 360,000 compounds, 0.088% hits; in the data active = activation above about 19%, passing the limit was not always enough
CHRM1 agonist: human M1 muscarinic receptor agonists, primary screen, Fluo-8 calcium fluorescence, CHO-K1 cells, HTS; Muscarinic acetylcholine receptor M1 (Homo sapiens), P11229; CHO-K1 hM1, agonist mode; 0% DMSO, 100% acetylcholine EC100; activation, % at 3 µM; 360,000 compounds, 0.33% hits; AID 588814, 2011;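 active = activation above the run's mean compound activation plus 3 SD, cut at about 16% in these data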;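 note: peak over basal fluorescence ratio within a 140 s kinetic read after compound addition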
M1 ag parental: counter-screen for M1 agonists: effect in parental CHO-K1 cells; activation, % at 3 µM; Fluo-8 calcium fluorescence; scaled to maximal ATP response, vehicle zero; AID 602248, 2012; 360,000 compounds, 0.48% hits; in the data active = activation above about 15%;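 note: untransfected CHO-K1 host cells lacking M1 receptor as counterscreen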
CHO-K1 Ca PAM: nonselective calcium activators in parental CHO-K1 cells, primary screen, counter-screen for M1 PAM project, cell-based, Fluo-8 calcium fluorescence, full deck, 1536-well; 360,000 compounds, 0.02% hits; ATP EC20; 0% at ATP EC20, 100% at ATP max; AID 602247, 2012; activation, % at 3 µM;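 active = activation above the run cutoff, the mean activation of all test compounds plus 3 SD, cut at about 40% in these data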;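 note: peak over basal fluorescence ratio in a 140 s read after ATP addition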
* hit, by the source's call.

SMILES | CHO-K1 Ca antag | CHRM1 antagonist | M1 PAM | CHRM1 agonist | M1 ag parental | CHO-K1 Ca PAM
CC(C)(C)NC(=O)c1ccccc1-c1nc2ccccc2s1 | 0 | -5 | 5 | 18* | 33* | 9
O=C1Nc2ccc(Cl)cc2C(=O)C1(F)c1ccccc1 (stereo unspecified) | 1 | -1 | 4 | -3 | 17* | 15
COc1ccccc1C(CNC(=O)c1ccc(NS(=O)(=O)c2ccc(F)c(C)c2)cc1)N(C)C (stereo unspecified) | -13 | 21 | -9 | 28* | 1 | 10
O=C(Nc1ccc(Br)cc1)c1ccc(F)c(S(=O)(=O)NCc2cccs2)c1 | 28* | 34* | -19 | -2 | 11 | 0
O=C(CSc1nc(=O)n(CCCN2CCOCC2)c2c1CCCC2)Nc1cccc(F)c1 | 5 | 30* | -14 | -8 | 3 | -15
O=C(Cn1c2ccccc2c(=O)c2cc([N+](=O)[O-])ccc21)Nc1ccccc1Cl | 0 | -4 | 10 | -7 | 15* | 21
NC(=O)C1CCN(c2ccc(S(=O)(=O)N3CCC(Cc4ccccc4)CC3)cn2)CC1 | 5 | -4 | 7 | -1 | 19* | 8
O=C(NCC(c1ccco1)N1CCCCC1)c1ccc(S(=O)(=O)Nc2ccccc2)cc1 (stereo unspecified) | -10 | 32* | -25 | -4 | 5 | 4
CC(C)S(=O)(=O)c1cnc(-c2cccnc2)nc1N | -4 | -17 | 6 | -3 | 1 | 14
Cc1ccccc1N1C(=O)c2cccc3c(N(C)CCO)ccc(c23)C1=O | 7 | 1 | -8 | 8 | 17* | 3
CC1(C(=O)NC2CCCC2)CCC(=O)N1CCOc1ccccc1 (stereo unspecified) | 28* | 6 | 4 | -2 | 0 | 3
CC1=NNC(=O)/C1=C\c1cn(-c2ccccc2)nc1-c1ccccc1 | 19 | 33* | -8 | 1 | 3 | 5
NS(=O)(=O)c1ccc(CNc2ncnc3sccc23)cc1 | -9 | -7 | 3 | -2 | 1 | -1
CC(Sc1ccccc1)C(=O)N/N=C/c1ccccc1 (stereo unspecified) | 14 | 12 | -7 | 0 | 0 | -25
CCN(CC1CCCN(CCc2cccc(F)c2)C1)C(=O)c1cc2ccccc2o1 (stereo unspecified) | -13 | 53* | -23 | -5 | 3 | 16
Cn1c(-c2ccncc2)nc2ccccc21 | -6 | -5 | 3 | -5 | 0 | 1
S=C(Nc1cccc(Cl)c1Cl)N1CCCC1 | 1 | -6 | 7 | -1 | 0 | -12
COc1cccc2sc3ccc(C#CC4(O)CCCCC4)cc3c(=O)c12 | -16 | 41* | -13 | -7 | 5 | 7
COc1cccc(-c2c(C(=O)N/N=C(\C)c3ccco3)nnn2-c2nonc2N)c1 | 14 | 18 | -6 | 7 | 6 | -20
CCOC(=O)CN1C(=O)C(Sc2n[nH]c(-c3ccccc3)n2)CCc2ccccc21 (stereo unspecified) | -21 | -16 | -6 | -10 | 2 | 4
CC(C)CC(CO)N1CCN(C(=O)c2ccc(Cl)cc2)CCC1=O (stereo unspecified) | -13 | -8 | 9 | -4 | 1 | 21
COc1cccc(Cl)c1NC(=O)N1CCc2c([nH]c3ccccc23)C1C(F)(F)F (stereo unspecified) | -9 | 23 | -13 | 0 | 0 | 2
O=C(Nc1ccccc1)c1cc(C2CCCN(C(=O)C3CC3)C2)on1 (stereo unspecified) | -11 | -10 | 6 | -5 | 2 | 28
Cc1cccc(NS(=O)(=O)c2cc3c4c(c2)CC(=O)N4CCC3)c1C | -9 | -8 | 11 | 2 | 3 | 13
COC(=O)c1ccc(CSc2nnc(C)n2N)o1 | -8 | -10 | 12 | -7 | 1 | 20
SMILES | CHO-K1 Ca antag | CHRM1 antagonist | M1 PAM | CHRM1 agonist | M1 ag parental | CHO-K1 Ca PAM
Cc1ccc(C(=O)Cn2cnc3ccccc3c2=O)cc1 | -16 | -24 | -5 | -2 | 0 | 30
O=[N+]([O-])CC(c1ccccc1)c1c[nH]c2ccccc12 (stereo unspecified) | -7 | -15 | 13 | -2 | 0 | 7
c1ccc(Cc2noc(CN3CCC(CN4CCOCC4)CC3)n2)cc1 | -8 | 19 | -12 | -8 | 0 | -2
COc1ccc(C(=O)NCc2cccs2)cc1S(=O)(=O)N1CCOCC1 | -6 | -4 | 6 | -4 | 1 | -1
CCOC(=O)C1CCN(C(=O)COc2ccc(Cl)cc2C)CC1 | -11 | -7 | 5 | -4 | 1 | 16
CC(C)(C)NC(=O)NC(=O)COC(=O)c1ccc(OC(F)(F)F)cc1 | -2 | -4 | 1 | -7 | 0 | 3
COc1ccccc1NC(=O)C(C)N(C)CC(=O)Nc1cccc2ccccc12 (stereo unspecified) | -18 | -7 | 0 | 0 | 1 | 10
CCc1ccc(NS(=O)(=O)c2c(C)noc2C)cc1 | 7 | 40* | -22 | -5 | 0 | -11
Oc1ccc(-c2cnc3c(Nc4cccc(OC(F)(F)C(F)F)c4)nccn23)cc1 | 1 | 0 | -1 | 1 | 1 | -4
Cc1ccc(S(=O)(=O)n2ccc3c2CCCC3=O)cc1 | 7 | 54* | -27 | -8 | 1 | 8
CC1(C(=O)NS(=O)(=O)c2ccc(F)cc2F)CCN1C(=O)Cc1ccccc1 (stereo unspecified) | 5 | 3 | -6 | -4 | 0 | -10
CN(C)CC/C=C1\c2ccccc2Sc2ccc(Cl)cc21 | 11 | 100* | -27 | -7 | 1 | -5
C#CCOCCOCCOCCNc1nc(N2CCN(C(=O)CCCCCCCCCCNC(=O)[C@@H](CCC(=O)O)n3cc(CCCCCN)nn3)CC2)nc(N2CCN(C(=O)CCCCCCCCCCNC(=O)[C@H]([C@@H](C)CC)n3cc(CCCCCN)nn3)CC2)n1 | -15 | 12 | -13 | 18* | 2 | 10
COc1ccccc1CNC(=O)C1CCCC1 | -8 | 6 | -4 | -1 | 0 | -16
COc1ccc(/C(C)=N/NC(=O)c2ccc(CSc3nncn3C)cc2)cc1 | 9 | 13 | -5 | -3 | 15* | 15
CCN(CC)CCn1c2c(c(SCC(=O)Nc3ccc(C)c(F)c3)nc1=O)CCCC2 | -5 | 50* | -26 | -8 | 0 | 11
Cc1ccc2c(c1)NC(=O)C(CC(=O)O)O2 (stereo unspecified) | 26* | 3 | -3 | -4 | 0 | -8
O=[N+]([O-])c1ccc(N2CCN(Cc3ccc4c(c3)OCO4)CC2)nc1 | -13 | -14 | 1 | -4 | 5 | 22
CN(c1ccccc1)c1ccc(/C=C/[N+](=O)[O-])cc1 | 28* | 64* | -8 | 23* | 20* | 2
CC1=[N+](C)c2c(ccc3cccnc23)C1(C)C | 34* | 29 | -19 | -10 | 16* | -9
O=C(Nc1ccc2ncccc2c1)c1cc(Cl)ccc1Cl | -6 | 2 | -1 | -12 | 2 | 7
CCOC(=O)C1CCCN(C(=O)COc2ccccc2O)C1 (stereo unspecified) | -11 | 62* | -23 | 74* | 0 | 18
